# Measured values: PubChem BioAssay (NCI)
# Compounds without any hit were thinned out: in the full panel of roughly 79,000, 15% have a hit. Values without a mark were called inactive. The source made the active and inactive calls. Rule as the data show it: active = growth inhibition above about 70%; inactive = the rest.
# Columns and labels:
# [1] = NCI Yeast Anticancer Drug Screen. Data for the rad50 strain (AID 155);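 also: 0% = growth of vehicle-only cultures of the same strain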; details: S. cerevisiae rad50 strain growth inhibition, hits give high values
# Summary of the method: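 Vehicle-treated cultures provide the reference for the growth inhibition reported for compound-exposed, repair-deficient yeast.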
# [2] = NCI Yeast Anticancer Drug Screen. Data for the mec2-1 strain (AID 157); details: S. cerevisiae mec2-1 strain, hits give high values
# Summary of the method: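 Readout is yeast growth inhibition, normalised to vehicle-treated controls, in the mec2-1 strain exposed to compound.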
# [3] = NCI Yeast Anticancer Drug Screen. Data for the sgs1 mgt1 strain (AID 161);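 also: 0% = growth of cultures given vehicle only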; details: S. cerevisiae sgs1 mgt1 strain, hits give high values
# Summary of the method: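 Yeast cells carrying a defined DNA-repair defect were exposed to test compounds. Growth inhibition was measured relative to vehicle-treated controls.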
# [4] = NCI Yeast Anticancer Drug Screen. Data for the cln2 rad14 strain (AID 165);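 also: 0% = growth equal to vehicle treated cultures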; details: S. cerevisiae cln2 rad14 strain, hits give high values
# Summary of the method: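 Relative to vehicle controls, growth inhibition of compound-treated cln2 rad14 yeast was recorded.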
# [5] = NCI Yeast Anticancer Drug Screen. Data for the bub3 strain (AID 167); details: S. cerevisiae bub3 mutant strain, hits give high values
# Summary of the method: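 Mutant yeast screening strain plus compound; vehicle-treated cultures serve as the 0% inhibition reference.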
# [6] = NCI Yeast Anticancer Drug Screen. Data for the mlh1 rad18 strain (AID 175); details: S. cerevisiae mlh1 rad18 strain growth inhibition, hits give high values
# Summary of the method: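 Test agents were incubated with a yeast strain of defined genotype (DNA damage repair defect). Inhibition of growth was derived by comparison with vehicle-exposed cultures.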
# [7] = at 5.0 µM (retest, dose inferred, filed as 0.5)
# [8] = at 50.0 µM (retest, dose inferred, filed as 5.0)
Compound,"growth inhibition [1, 7]","growth inhibition [1, 8]",growth inhibition ([1]; at 50.0 µM),"growth inhibition [2, 7] [%]","growth inhibition [2, 8]",growth inhibition ([2]; at 50.0 µM),"growth inhibition [3, 7]","growth inhibition [3, 8]",growth inhibition ([3]; at 50.0 µM),"growth inhibition [4, 7] [%]","growth inhibition [4, 8]",growth inhibition ([4]; at 50.0 µM),"growth inhibition [5, 7]","growth inhibition [5, 8]",growth inhibition ([5]; at 50.0 µM),"growth inhibition [6, 7]","growth inhibition [6, 8]",growth inhibition ([6]; at 50.0 µM)
OC(C/C(=N\N=C(/CC(O)(C(F)(F)F)C(F)(F)F)c1ccccc1)c1ccccc1)(C(F)(F)F)C(F)(F)F,-2%,2%,62.6%,-6,-11%,51%,-7%,-17%,50.9%,6,12%,62.1%,1%,-5%,69%,-8%,3%,71.1% (active)
Cc1ccc(NC(=O)CC2SC(N)=NC2=O)cc1C (configuration not stated),-1%,-1%,87.5% (active),3,8%,89.3% (active),-2%,5%,91.2% (active),8,4%,80.2% (active),0%,-4%,89.1% (active),-1%,6%,90.3% (active)
CC(=O)Oc1ccccc1N(C(C)=O)S(=O)(=O)c1ccc(C)cc1,16%,98% (active),95.7% (active),12,99% (active),97.5% (active),11%,99% (active),96.2% (active),1,99% (active),98.5% (active),-2%,99% (active),99.2% (active),34%,99% (active),98.8% (active)
Oc1ccc(N=Nc2ccccc2)cc1,13%,97% (active),98.5% (active),5,99% (active),99.5% (active),-6%,64%,99.3% (active),-1,98% (active),98.1% (active),4%,98% (active),98.8% (active),9%,98% (active),99.2% (active)
CC(C)CCOC(=O)Nc1cccc(Cl)c1,2%,76% (active),62.1%,-4,11%,12.8%,0%,36%,66.2%,1,-8%,13.2%,47%,17%,-0.75%,4%,33%,44%
C/C=C/C=C\C1OC(O)([C@H](CC)C(=O)NC/C=C/C=C(\C)[C@H](OC)C(C)C2OC(\C=C/C=C/C=C(\C)C(=O)c3c(O)ccn(C)c3=O)[C@H](O)[C@@H]2O)C(O)C(O)C1(C)C (some centres not stated),-23%,-46%,35.5%,-26,-18%,9.5%,-13%,34%,80.5% (active),-14,35%,26.9%,-42%,-26%,26.1%,-41%,-62%,17%
Cc1cc(C)c(Cc2ccccc2O)cc1Cc1ccccc1O,33%,47%,90.5% (active),35,46%,91.7% (active),80% (active),97% (active),92.5% (active),65,99% (active),90.7% (active),87% (active),98% (active),90.1% (active),34%,38%,89.7% (active)
Cc1ccc(Cc2n[nH]c(=O)[nH]2)cc1,32%,35%,-28.9%,18,14%,-45.1%,30%,33%,-35.7%,17,30%,-2.5%,26%,22%,-26.3%,45%,52%,-31.6%
CCCC(C)C/C(C)=C\C(C)(C)C1CC(=O)N(CC)C1=O (configuration not stated),-3%,90% (active),20.3%,-1,89% (active),80.7% (active),-3%,54%,72.7% (active),4,92% (active),83.8% (active),4%,95% (active),70.9% (active),-3%,98% (active),60.9%
CC12CC[C@@H](C(C)(C)O)C1[C@@H](O)CC1(C)C2CCC2[C@@]3(C)CC[C@H](O)C(C)(C)C3C(O)C[C@]21C (some centres not stated),17%,98% (active),90% (active),19,99% (active),92.5% (active),9%,98% (active),92.3% (active),17,98% (active),91.4% (active),15%,98% (active),91.8% (active),41%,98% (active),91.8% (active)
CCCCNC(=S)N/N=C/c1cccc(C)n1,-3%,98% (active),1.35%,-8,98% (active),32.5%,-16%,98% (active),59.2%,-11,99% (active),17.4%,-27%,97% (active),42.5%,8%,99% (active),-11.1%
O=[N+]([O-])c1cccc(F)c1O,5%,87% (active),52.5%,6,79% (active),33.1%,6%,78% (active),42.5%,6,65%,0.25%,0%,73% (active),11.3%,0%,89% (active),78.3% (active)
Cc1ccc2sc3ccc(N)cc3c(=O)c2c1,27%,84% (active),62.6%,24,74% (active),31.6%,26%,89% (active),60.6%,26,58%,43.7%,25%,95% (active),66.2%,27%,92% (active),81.8% (active)
NC(CSC1(c2ccc(Cl)cc2)c2ccccc2-c2ccccc21)C(=O)O (configuration not stated),16%,68%,68%,8,51%,61.9%,-1%,22%,35.1%,-15,59%,43.8%,1%,44%,91.2% (active),-2%,55%,74.8% (active)
O=Nc1ccc(O)c(/C=N/O)c1,19%,94% (active),87.3% (active),11,96% (active),91% (active),6%,90% (active),92.1% (active),24,95% (active),83.8% (active),1%,99% (active),90% (active),1%,97% (active),88.9% (active)
Cn1c(-c2ccc(/C=N/NC(=S)N/N=C/c3ccc(-c4c[n+]5ccsc5n4C)cc3)cc2)c[n+]2ccsc12,72% (active),95% (active),88.6% (active),66,98% (active),91.2% (active),73% (active),98% (active),91.4% (active),34,91% (active),86.4% (active),60%,89% (active),90.3% (active),72% (active),97% (active),88% (active)
CCCCN(CCCC)CC(O)c1ccc2cc(Cl)c3ccccc3c2c1 (configuration not stated),53%,99% (active),99.6% (active),40,100% (active),99.7% (active),85% (active),100% (active),99.5% (active),41,99% (active),99.4% (active),57%,99% (active),92.2% (active),63%,100% (active),99.4% (active)
CCOC(CCl)Oc1c(C(C)C)cc(C(C)C)c(Cl)c1C (configuration not stated),0%,20%,97.5% (active),-1,57%,96.7% (active),1%,49%,97.7% (active),4,26%,96.7% (active),-3%,19%,97.3% (active),-1%,27%,95% (active)
CCOC(=O)c1[nH]n(-c2ccccc2)c(=O)c1/C=N/C(=S)N=Nc1c(O)[nH]c2ccccc12,-9%,-9%,-2.3%,-21,-17%,-23.4%,-7%,-4%,-22.6%,-18,-20%,28.1%,-13%,2%,-15.8%,-1%,-2%,-35.7%
